Bioassay records deposited in PubChem by several laboratories.
Rows were chosen to be rich in hits. Some 2.3% of all compounds tested hit in one or more screens of this group.
Mcl1 Bid PPI = Mcl-1/Bid binding inhibitors, primary screen, biochemical, TR-FRET, 1536-well. Induced myeloid leukemia cell differentiation protein Mcl-1 (Homo sapiens), Q07820. TR-FRET Mcl-1/Bid-Dy647 peptide binding. inhibition, % at 21.7 µM. actives 0.97% (n = 220,000). AID 1021, 2008;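 active = compounds that cut the binding signal by more than half at the single screening dose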;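 note: His-tagged Mcl-1 with europium anti-His antibody binding Bid BH3 peptide; 0% = Mcl-1 plus peptide wells and 100% = peptide-only wells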
Target sequence (Q07820 whole entry, looked up): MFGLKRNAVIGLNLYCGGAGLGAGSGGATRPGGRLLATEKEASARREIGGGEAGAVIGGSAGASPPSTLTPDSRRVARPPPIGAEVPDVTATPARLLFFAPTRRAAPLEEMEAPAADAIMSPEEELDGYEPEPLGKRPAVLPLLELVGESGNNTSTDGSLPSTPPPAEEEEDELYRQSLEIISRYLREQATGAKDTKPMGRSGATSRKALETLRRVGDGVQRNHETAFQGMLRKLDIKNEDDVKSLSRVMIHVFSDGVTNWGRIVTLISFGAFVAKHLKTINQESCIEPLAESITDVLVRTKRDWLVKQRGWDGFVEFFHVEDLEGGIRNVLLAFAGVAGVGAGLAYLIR
Mcl1-Noxa inh = Mcl-1/Noxa binding inhibitors, primary screen, biochemical, TR-FRET, 1536-well; inhibition, % at 21.7 µM; TR-FRET Mcl-1/Noxa peptide binding, 2 h; actives 1.5% (n = 220,000); Induced myeloid leukemia cell differentiation protein Mcl-1 (Homo sapiens), Q07820;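 active = compounds that cut the protein-peptide binding signal by more than 50% relative to plate controls in a single-dose test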;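 note: His-tagged Mcl-1 with rhodamine Noxa BH3 peptide and terbium anti-His antibody; 0% = Mcl-1 plus Noxa peptide wells and 100% = peptide-only wells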
Bcl-xL primary = inhibitors of human Bcl-xL, primary screen, biochemical, fluorescence polarization, HTS; actives 0.7% (n = 320,000); inhibition, % at 10.9 µM; Bcl-2-like protein 1 (Homo sapiens), Q07817; GST-Bcl-xL / FITC-Bim BH3 peptide fluorescence polarization;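 active = inhibition above the mean of all tested compounds plus 3 SD, cutoff set per campaign, cut at about 30% in these data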;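 note: 0% = DMSO wells and 100% = unlabeled Bim-BH3 peptide competitor; inhibitors lower millipolarization by displacing the labeled peptide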
MCL1-BIM inh = inhibitors of MCL1 binding to BIM-BH3, primary screen, biochemical, fluorescence polarization; Induced myeloid leukemia cell differentiation protein Mcl-1 (Homo sapiens), Q07820; GST-MCL1 / FITC-Bim-BH3 fluorescence polarization; inhibition, % at 10.9 µM; actives 0.68% (n = 320,000); AID 2057, 2009;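 active = inhibition above the mean inhibition of all tested compounds plus 3 SD, set per campaign, cut at about 40% in these data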;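 note: 0% = DMSO wells and 100% = unlabeled Bim-BH3 peptide control; higher means more loss of mP so more displacement of Bim peptide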
Bim-Mcl-1 = inhibitors of Bim peptide binding to Mcl-1, primary screen, biochemical, bead-based flow cytometry, multiplex. inhibition, % at 10 µM. Induced myeloid leukemia cell differentiation protein Mcl-1 (Homo sapiens), Q07820. Bim peptide-Mcl-1 binding. actives 0.1% (n = 190,000); in the data active = inhibition above about 40%;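 note: 0% = no compound tracer wells and 100% = peptide blocker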
GLD-1 TGE inh = GLD-1/TGE RNA complex disruptors, primary screen, biochemical, fluorescence polarization; actives 0.44% (n = 320,000); inhibition, % at 5.96 µM; purified GLD-1 + fluorescein TGE RNA;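 active = percent inhibition above a per-plate cutoff, the plate mean of test compounds plus 3 SD, cut at about 30% in these data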;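 note: 0% = DMSO wells with GLD-1 and probe and 100% = wells lacking GLD-1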
An asterisk follows results filed as active; x = no result given.

SMILES	Mcl1 Bid PPI	Mcl1-Noxa inh	Bcl-xL primary	MCL1-BIM inh	Bim-Mcl-1	GLD-1 TGE inh
CC(C)CCn1c(=O)c2sccc2n2c(CCCC(=O)N3CCN(c4ccccn4)CC3)nnc12	x	x	70.9*	4.6	x	2.9
CNc1ccc(Br)cc(C(=O)/C=C/c2ccc(OC)cc2OC)c1=O	-2.5	76.1*	-4.4	-38.2	22.0	-3.3
O=c1[nH]c(=S)[nH]c2sc3c(c12)CCCCCC3	x	x	16.7	36.1	x	4.7
FC(F)(F)c1cccc(CN2CCCCCC2)c1	51.5*	20.9	1.9	7.2	1.0	5.0
CCOC(=O)Cc1csc(NC(=O)c2sc3nc4c(C)cc(C)cc4cc3c2N)n1	27.4	63.7*	25.6	-4.3	-4.0	-7.8
COc1cc(/C=C(/C#N)c2nc3ccccc3[nH]2)ccc1OCC(=O)Nc1ccccc1C	67.4*	-11.9	11.5	9.4	-3.0	5.2
COc1ccc(/C=C/C(=O)Nc2ccncc2)cc1OC	-18.5	2.9	2.5	0.5	-1.0	-3.8
Cc1sc(NC(=O)c2ccco2)c(CN2CCCCC2)c1C	-63.8	-11.7	37.7*	39.8	4.0	30.6
CCOc1ccc(C2C3=C(CCCC3=O)Nc3ccc4ncccc4c32)cc1 (configuration not stated)	-67.1	-2.9	0.8	2.5	x	6.8
O=C(N/N=C/c1cccc([N+](=O)[O-])c1)c1ccc(Br)cc1	3.8	31.6	12.6	31.4	-3.0	-2.7
CCN(CC(=O)Nc1cc(Cl)ccc1C)C(=O)c1ccc2c(c1)NC(=O)C(C)S2 (configuration not stated)	x	x	-11.4	-14.2	x	6.7
COc1ccc(-c2ncc3ccccn23)cc1OC	51.0*	22.5	1.5	0.7	0.0	-5.7
CN1CCc2c(sc(/N=C/c3ccco3)c2C(N)=O)C1	-20.2	-0.4	46.5*	45.6*	-2.0	8.3
O=S(=O)(c1ccc(N2CCOCC2)c(Cl)c1)N1CCOCC1	x	x	5.6	4.7	x	-0.8
COc1cc(/C=C/[N+](=O)[O-])ccc1OCc1cccc(C(=O)O)c1	-2.7	59.8*	x	x	-1.0	x
O=C(Cn1c(C(F)(F)F)nc2ccccc21)c1ccc(F)cc1	100.7*	14.4	1.2	0.3	2.0	7.0
O=C1C(Cl)=C(N2CCCCC2)C(=O)C(Cl)=C1c1cnc(N2CCCCC2)s1	64.6*	108.6*	x	x	62.0*	x
Cc1nc2ccccc2n1C1CCN(C(=O)Nc2ccccc2)CC1	-24.1	4.1	0.4	-0.9	-2.0	7.7
Cc1ccc(NC(=O)CC2S/C(=N/N=C/c3c[nH]c4ccccc34)NC2=O)cc1 (configuration not stated)	57.5*	47.9	-0.8	7.1	25.0	-3.6
C=CCc1ccc(OCCOCCOc2cccc3ccc(C)nc23)c(OC)c1	80.3*	16.4	1.8	10.1	1.0	1.7
O=C(NC(=S)Nc1ccc2c(c1)C(=O)c1ccccc1C2=O)c1ccc(F)cc1	41.6	51.1*	6.1	8.9	-2.0	7.5
O=C1/C(=C/C=C/c2ccccc2)Oc2c1ccc(O)c2CN1CCN(CCO)CC1	-23.3	-22.5	19.7	22.4	x	8.2
CC(C)(CO)[C@@H](O)C(=O)NCCC(=O)O	x	x	8.8	4.7	x	2.4
C/C(=N\NC(=O)c1ccccc1F)c1ccc2c(c1)Nc1ccccc1S2	-12.0	62.3*	-9.1	-19.5	0.0	8.0
O=C(CSCc1ccc(Cl)cc1)Nc1ccc(-c2nnc(-c3ccccc3)o2)cc1	59.3*	30.1	-2.6	0.4	-6.0	6.3
CCOc1ccc(S(=O)(=O)N2CCCCC2)cc1NC(=O)c1c(CC)noc1C	x	x	1.2	-1.8	x	4.4
